Screening data (PubChem BioAssay)
AmpC inh no detg: blocks E. coli AmpC beta-lactamase in detergent-free assay; AmpC nitrocefin hydrolysis, absorbance 480 nm, 0.0001% Triton; actives 0.52% (n = 330,000); Potency, µM (titrated, usually from 57.1 µM), for the others: at the top dose activity change, negative = inhibition, most hits filed as inhibitors; P00811; AID 485341;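 further: plate controls were no compound for no effect and no enzyme for full effect; nearly all actives have a fitted effect of over 20% in size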
Target sequence (P00811 whole entry, looked up): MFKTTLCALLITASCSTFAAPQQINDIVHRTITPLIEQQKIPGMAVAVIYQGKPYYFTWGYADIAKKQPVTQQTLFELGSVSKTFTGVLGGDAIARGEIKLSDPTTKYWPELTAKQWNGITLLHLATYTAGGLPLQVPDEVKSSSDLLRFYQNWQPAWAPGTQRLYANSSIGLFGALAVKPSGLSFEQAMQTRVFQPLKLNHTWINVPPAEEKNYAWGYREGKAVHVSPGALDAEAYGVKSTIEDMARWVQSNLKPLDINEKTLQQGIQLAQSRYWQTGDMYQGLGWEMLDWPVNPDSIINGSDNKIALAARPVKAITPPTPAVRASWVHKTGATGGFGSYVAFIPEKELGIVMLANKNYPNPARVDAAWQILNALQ
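AmpC (5.3 nM in the dispensed reagent) in 20 mM phosphate pH 7.0 with 0.01% (detergent screen) or 0.0001% Triton X-100 was preincubated with compounds for 15 min at room temperature. Nitrocefin was then added from an 800 uM solution, and hydrolysis was followed at 480 nm.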
AMA1-RON2 inh: inhibitors of Plasmodium falciparum AMA1-RON2 interaction. AlphaScreen AMA1-biotinylated RON2 peptide binding. Potency, µM (titrated, usually from 58.2 µM), for inactives: at the top dose activity change, negative = inhibition, usual class: inhibitors. actives 0.2% (n = 360,000). AID 720542;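 further: 0% = vehicle wells and -100% = peptide control; nearly all actives have a fitted effect of over 45% in size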
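AMA1 (3D7) with his tag at 25 nM final met compounds first, then biotinylated RON2 peptide at 25 nM; detection used donor plus acceptor beads, 10 µg/mL apiece, read by AlphaScreen after 30 min at room temperature.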
NS1 function inh: influenza NS1 inhibition; Potency, µM (series often up to 46.1 µM), inactives show at the top dose activity, positive = more growth; actives 0.4% (n = 270,000); calls by dose curve; further: actives are rising curves; nearly all actives have a fitted effect of over 50% in size
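OD600 was taken as the measure of yeast growth restored by compound in an NS1-expressing S. cerevisiae strain. Cells had been washed out of glucose medium and diluted 1:100 into galactose -URA medium, pH 6.0.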
AmpC detergent: AmpC beta-lactamase inhibition with detergent present | actives 0.041% (n = 370,000) | AmpC hydrolysis of nitrocefin, absorbance 480 nm, 0.01% Triton | Potency, µM (highest dose often 114 µM), for inactives: at the top dose activity change, negative = inhibition, actives largely listed as inhibitors | P00811;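 further: 0% = no-compound wells and -100% = no-enzyme wells; nearly all actives have a fitted effect of over 25% in size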
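20 mM phosphate pH 7.0 + 0.01% (detergent screen) or 0.0001% Triton X-100; 5.3 nM AmpC reagent; cpd preinc 15 min RT; nitrocefin (800 uM stock) to start; A480 q20 s × 4 min; Activity was normalised to no-enzyme and no-compound control wells.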
* hit, by the source's call; ? = inconclusive; . = no result given; ! = a repeat was not active; [ ] = dose if it differs, or a comment. An excerpt weighted towards active compounds, which were near 0.86% of everything screened. Unless noted, the call rests on the fitted dose curve; in most records, active means well fitted curve in the direction sought with a large enough effect; inconclusive means small, poorly fitted or top-dose-only effect, or another doubt; inactive means no such curve, though single readings can be large; an effect the other way counts as inactive or inconclusive. Potency means the concentration at half of the fitted maximal effect.

SMILES | AmpC inh no detg | AMA1-RON2 inh | NS1 function inh | AmpC detergent
COc1ccc(-n2c(O)c(/C=N/NS(=O)(=O)c3cc(C)ccc3C)c3ccccc3c2=O)cc1OC | 91% | -1% | 28% | -5%
CCOc1ccc(NC(=S)NC(=O)/C=C/c2ccc(C)cc2)c([N+](=O)[O-])c1 | -17% | 3% | -11% | -2%
CCOc1ccc(C2=NNC(c3cccnc3)=Nc3ccc(OC)cc32)cc1 | 86% | 8% | 6% | -3%
CCc1ccc(C2C(C#N)=C(N)SC(N)=C2C#N)cc1 | 8.9µM* | 10% | 14% | -13%
CC1CN(CCOc2ccc(F)cc2)CC(C)O1 (stereo not given) | -14% | 20µM* | -17% | -20%
Cc1ccc(-c2csc(N3CCC(C(N)=O)CC3)n2)cc1 | 19% | . | . | ?
CCOc1ccc2ccccc2c1C(=O)N[C@@H]1C(=O)N2[C@@H]1SC(C)(C)[C@@H]2C(=O)O | 5.6µM*! | 14% | 13% | 5µM*
CS(=O)c1ccccc1COC(=O)Nc1ccc(Cl)cc1 (stereo not given) | 6.3µM* | 1% | 5% | 5%
COc1ccc(C(=O)Nc2ccccc2)cc1NC(=O)c1ccc([N+](=O)[O-])cc1 | 18µM* | -10% | 3% | -9%
CCOc1ccccc1NC(=O)C(OC(=O)c1ccc(NC(=O)CC#N)cc1)c1ccccc1 (stereo not given) | 7.9µM* | -3% | . | -12%
Cc1cc(C(=O)N2CC(C)CC(C)C2)n(-c2ccccc2)n1 (stereo not given) | 8.9µM* | 18% | -12% | ?
CCOC(=O)C(C)Sc1ncc(OC)c(=O)[nH]1 (stereo not given) | 0.16µM* | -7% | -5% | -2%
CCCOC(=O)c1ccc(NC(=O)c2c(Cl)ccc(Cl)c2OC)cc1 | 28µM* | 14% | -22% | -7%
CCCC[C@]12Cc3ccccc3C(O1)c1c(cc(-c3ccccc3)oc1=O)O2 | -31%[11.4 µM] | . | -67% | -11%[22.9 µM]
N#Cc1c(SCC(=O)Nc2cccc(C(F)(F)F)c2)sc2c(O)cc(=O)[nH]c12 | 22µM* | 19% | 11% | ?
Cc1cc(O)c(C(=O)/C=C/c2ccc(Cl)cc2)c(=O)o1 | 25µM* | 58% | 14% | -1%
Cc1c(/C=N/NC(=O)CNc2ccccc2)c2ccccn2c1C(=O)c1ccc(Cl)cc1 | 2.5µM* | -12% | ? | 0%
Cc1cccc(NC(=O)CNC(=O)COc2ccc(-c3ccc(C#N)cc3)cc2)c1C | 28µM* | -10% | 19% | -3%
Cc1cc(N=Nc2ccc(C)c(N=Nc3cc(C)c(N)cc3N)c2)c(N)cc1N | 21% | 22µM* | 5% | -8%
COc1ccccc1-n1nnnc1SCC(=O)N(C)C1CCS(=O)(=O)C1 (stereo not given) | -3% | 33% | . | -5%
Cc1c(C(=O)Nc2cccc(C(F)(F)F)c2)oc2ccc(S(=O)(=O)N3CCC4(CC3)OCCO4)cc12 | . | . | . | -1%
COC(=O)c1cc(=O)n(CCc2ccc(OC)cc2)c(=Nc2ccc(F)c(Cl)c2)s1 | -6% | -27% | 12% | -5%
O=C(/C=C/c1ccco1)Nc1ccc(-c2nc3ccccc3[nH]2)cc1 | 35µM* | -2% | 15% | -6%
C=CCNC1=C(Cl)C(=O)c2ccccc2C1=O | -11% | 18µM* | -21% | -6%
CCOC(=O)/C(=N/Nc1ccc(OC)cc1)N1CCCc2ccccc21 | -2% | 22µM* | -52% | -9%
SMILES | AmpC inh no detg | AMA1-RON2 inh | NS1 function inh | AmpC detergent
O=C1NC[C@@H](CCCCN2C[C@H](Cc3ccc(O)cc3)N(CCc3ccc(O)cc3)C(=O)C2=O)N(CCc2ccccc2)C1=O | . | 8% | . | .
CN(C)C(CNc1ccc(S(C)(=O)=O)cc1[N+](=O)[O-])c1ccccc1 (stereo not given) | 12% | 5% | 4% | -14%
COCOCCn1cc(CN2CCS(=O)(=O)N(Cc3ccc(-c4ccc(OC)cc4)cc3)C(C(C)C)C2=O)nn1 (stereo not given) | . | 2% | . | .
Cc1ccc(-c2nn(CC(=O)NCc3ccccc3)c3c2cnc2ccc(F)cc23)cc1C | . | . | . | 26%
COc1ccc(-c2noc(CCCC(=O)O)n2)cc1 | -20% | ? | 6% | -1%
CCOc1ccccc1CNS(=O)(=O)c1ccc(-c2coc(C)n2)cc1 | . | . | . | 4%
COc1ccc(NCc2nnc(SCc3ccc(Cl)cc3)n2-c2ccccc2)cc1 | 26% | 20µM* | ? | -13%
CCCc1cc(=O)[nH]c(SCC(=O)NC)n1 | -25% | 1% | -3% | -14%
CCc1ccc(NC(=O)CSc2nnc(Cc3cccn3C)n2-c2ccc(F)cc2)cc1 | 13µM* | -2% | -72% | -17%
CCOc1cc(/C=N/NC(=O)c2ccc(-c3csc(Nc4ccc(C)cc4)n3)cc2)ccc1OCC(=O)O | 1.4µM* | 0% | . | -2%
Cc1cc2oc(C(=O)N(Cc3ccc(N(C)C)cc3)CC3CCCO3)c(C)c2cc1C (stereo not given) | 67% | 14µM* | -29% | -1%
O=C1NC(=S)S/C1=C\C=C\c1ccc([N+](=O)[O-])o1 | 11µM* | -21% | -105% | -8%
Cc1cc(O)c(CN(C)C)c2c1C(=O)/C(=C/c1ccco1)O2 | -4% | 6% | 8% | 0%
O=C(Cc1nc2ccccc2[nH]1)N/N=C/c1ccccc1 | -26% | 60% | ? | -5%
CCN(CC)c1ccc2c(O)cc(=O)oc2c1 | 25µM* | 6% | . | ?
Cc1ccc(N=C2NC(=O)/C(=C/C=C/c3ccco3)S2)cc1 | -58% | -16% | 17% | -2%
COc1cccc2cc(S(=O)(=O)c3ccccc3)c(=Nc3ccc4c(c3)OCCO4)oc12 | 3.5µM* | 4% | 5% | -6%
CSc1ccccc1NC(=O)c1noc2c1CCC2 | -57% | -8% | -56% | 25µM*
Cc1cccc(NC(=O)CSc2nc3c(sc4ccccc43)c(=O)n2CCCC(=O)NC2CCCC2)c1 | . | . | . | 11%
CCn1c(CCCNC(=O)c2ccc(F)cc2)nc2ccccc21 | 35µM* | -5% | -10% | ?
Cc1ccc2c(c1)N(C(=O)c1ccco1)C(C)(C)c1ssc(=S)c1-2 | -26% | 12µM* | 18% | 1%
Cc1nc2nc(NCc3cccs3)nn2c(C)c1Cl | -6% | 5% | -70% | 1%
CC1=C(C(=O)NCc2ccc(Cl)cc2)C2(CCC(C)CC2)OC1=O (stereo not given) | 36% | -4% | -1% | 1%
CCc1ccc(C2=NN(c3ccc(S(N)(=O)=O)cc3)C(c3ccc(F)cc3)C2)cc1 (stereo not given) | 0.2µM* | 20% | -10% | 0%
Cc1ccc(S(=O)(=O)NC(=O)Nc2nnc(C3CC3)s2)cc1 | 4.5µM* | 24% | -2% | 2%
CCOc1ccc(S(=O)(=O)Nc2cc(Sc3ncn[nH]3)c3oc(=O)sc3c2)cc1 | 5.6µM* | . | 10% | -7%
CCN1CCN(Cc2nc3c(c(=O)n(C)c(=O)n3C)n2Cc2cccc3ccccc23)CC1 | 0.16µM* | -2% | -20% | -1%
COc1ccc(C)cc1N(C)C(=O)Cc1c(C(=O)O)n(C)c2ccccc12 | -14% | 10% | -4% | -1%
O=C1C(Cl)=C(Nc2ccccc2)C(=O)c2ccccc21 | -12% | -4% | 1% | -12%
